Assay results published in the supplement of paper PMC3334620.
Whole data set: some 33,000 sequences, median “E-score (-0.5 to 0.5)” near -0.035, cut for the highest 2% near 0.34. For the sample, the highest values were picked, then their nearest neighbours and some sequences at random.

biological target: T1, Mot3 (UniProt P54785); experiment: PBM E-score (8-mer binding enrichment) (E-score (-0.5 to 0.5)); higher = stronger / more preferred TF binding; settings: protein concentration: 200 nM; construct: GST-full length
T1 sequence: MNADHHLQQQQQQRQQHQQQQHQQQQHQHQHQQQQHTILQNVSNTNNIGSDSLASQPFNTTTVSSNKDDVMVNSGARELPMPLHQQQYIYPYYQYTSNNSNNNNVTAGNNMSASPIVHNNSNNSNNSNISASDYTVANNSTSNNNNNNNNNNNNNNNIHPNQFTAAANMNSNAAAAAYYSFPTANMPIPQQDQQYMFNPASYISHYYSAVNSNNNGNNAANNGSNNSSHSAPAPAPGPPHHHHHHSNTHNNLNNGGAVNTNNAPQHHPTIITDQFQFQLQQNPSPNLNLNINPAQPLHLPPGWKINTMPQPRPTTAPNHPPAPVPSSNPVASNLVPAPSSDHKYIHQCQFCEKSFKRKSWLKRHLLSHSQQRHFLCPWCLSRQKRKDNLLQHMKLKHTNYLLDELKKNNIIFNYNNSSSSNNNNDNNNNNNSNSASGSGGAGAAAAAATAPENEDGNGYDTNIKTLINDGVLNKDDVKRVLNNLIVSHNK
Method in brief: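 PURExpress in vitro transcription/translation supplied GST-tagged yeast transcription factors, either full-length or DNA-binding domain. Applied at about 100-200 nM to universal all-10-mer Agilent arrays double-stranded by primer extension, the bound protein was detected with fluorescent anti-GST. E-scores, modified Wilcoxon-Mann-Whitney statistics, were given by the Universal PBM Analysis Suite to ungapped eight-base words pooled with their reverse complements after masliner normalisation.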

| Sequence | PBM E-score |
| --- | --- |
| TCAGGAAA | 0.394 |
| AACACTGG | 0.00047 |
| AGCATGTC | 0.218 |
| TAACGCAA | 0.2 |
| TCCAGGAA | 0.316 |
| GCCTGTAA | 0.391 |
| ATCAAAAC | -0.118 |
| AGGAAGCC | -0.161 |
| ACTGAATC | -0.0804 |
| AGTTCCTC | 0.0435 |
| CCTGAACC | 0.206 |
| ACACACGG | 0.182 |
| AACATGTC | 0.296 |
| CGTATGCA | -0.0506 |
| ATAGGCTA | 0.0381 |
| CCCTTTAC | 0.15 |
| CCGTAATA | 0.121 |
| GACTAAAC | 0.0174 |
| ATACAGGC | 0.333 |
| TACAGGCA | 0.484 |
| ACGTCCAG | -0.0677 |
| CCAGCTTC | -0.187 |
| AGTACACA | 0.313 |
| ATATGTAA | 0.346 |
| AAACTGAA | 0.0399 |

| Sequence | PBM E-score |
| --- | --- |
| GAACCCTC | -0.176 |
| CTAAAGGA | 0.148 |
| ATACACGA | 0.352 |
| GGCTCTGA | 0.00444 |
| AAGGCAGG | 0.231 |
| ACAAAGCC | 0.0921 |
| ATGCTGCG | -0.101 |
| AGGAAATA | 0.368 |
| AAGCCCAT | -0.253 |
| CCTGTCGA | 0.342 |
| CTTAGGCC | -0.0744 |
| ACCAGGCC | -0.0646 |
| GCCTTGTA | 0.354 |
| CGGGCCAC | -0.257 |
| ATATGTAC | 0.274 |
| GAGACTCA | -0.251 |
| ACACAGGC | 0.354 |
| ATCCACCC | -0.246 |
| CGCTCCTC | -0.269 |
| CTAGGCAG | -0.0742 |
| CGCACCTA | -0.125 |
| GCAGCCTA | -0.0663 |
| AGAATGGA | -0.0583 |
| CCCCATAC | 0.00082 |
| AACTCTAG | 0.00906 |

| Sequence | PBM E-score |
| --- | --- |
| GCGTGTCA | 0.305 |
| GGAGCGCA | -0.281 |
| GTAGGAAC | 0.457 |
| ATCATGTA | 0.392 |
| ATACATAT | 0.359 |
| ACATTACG | 0.271 |
| CTGTAGGC | 0.285 |
| CCCCTAAG | -0.313 |
| GTGTAATA | 0.375 |
| AGCGTGAT | -0.153 |
| GTTAGGCA | 0.454 |
| CCGTGTTA | 0.376 |
| ACAAGGCC | 0.0968 |
| CCCTACAG | -0.128 |
| AAGCCCTG | -0.0744 |
| CCACAACA | -0.0484 |
| TAGCACGA | -0.0559 |
| ATCTAAAG | 0.136 |
| ACCGGTTC | -0.148 |
| CCGGGGTC | -0.135 |
| CATGTTGA | 0.401 |
| GCCATGGA | -0.144 |
| CTCTGTAA | 0.133 |
| AATCTACT | -0.0291 |
| CCCCTTGC | -0.152 |

| Sequence | PBM E-score |
| --- | --- |
| CTAAGGTA | 0.226 |
| CCAGGAGA | -0.238 |
| GAGCCTGA | 0.26 |
| CTGAGGTC | -0.255 |
| CTTATGTA | 0.342 |
| GCGTGTAC | 0.337 |
| AAAGGAAG | 0.059 |
| AGTGCCGA | -0.324 |
| GGTGACAA | -0.12 |
| AAGGTGTG | -0.0849 |
| ACCCAGCC | -0.259 |
| GAGAAGTA | -0.0782 |
| CCTACTTC | -0.0137 |
| GCCTACAC | 0.344 |
| CTACTGGA | -0.174 |
| GTGCGATA | -0.123 |
| TACACGGA | 0.357 |
| CACAGGAA | 0.385 |
| GCTGTAAA | 0.25 |
| ATGCAGGA | 0.0312 |
| AACAGAAG | 0.0357 |
| CAGACACC | -0.0175 |
| GGCATGTA | 0.376 |
| GCTGCAAC | -0.242 |
| CCAAGGAA | 0.254 |

| Sequence | PBM E-score |
| --- | --- |
| ACTGTAAT | 0.169 |
| CCTGTCGC | -0.046 |
| TACGCAAA | 0.206 |
| AATTGCCC | 0.0147 |
| CCGCCTAC | -0.166 |
| CTCCTTGA | -0.122 |
| CGCGGAAG | -0.172 |
| AGGACACT | -0.159 |
| AGAGGAAC | 0.0727 |
| CGCTGAAA | 0.0848 |
| TCGTGTAA | 0.411 |
| CGAGAGAG | -0.145 |
| ACGTGTAG | 0.389 |
| ATACATCA | 0.16 |
| GGTCTAAA | -0.127 |
| AGGCATCG | 0.404 |
| AAGGTACC | 0.419 |
| ACATGCGC | 0.251 |
| ATGCCTTA | 0.342 |
| AGGAACGA | 0.44 |
| CGTGCTTC | 0.0855 |
| GCCTCCGA | 0.0149 |
| ACAAGGCT | 0.111 |
| AATGTAAC | 0.218 |
| CCCTGTTA | 0.12 |

| Sequence | PBM E-score |
| --- | --- |
| ATCTACCG | -0.115 |
| CTTTGTAA | 0.355 |
| GGCACGAC | 0.36 |
| ATGACACA | 0.313 |
| CGAAGGCG | 0.193 |
| AGTTAGGA | 0.108 |
| GTGTAAAC | 0.387 |
| GTTGTGTA | 0.373 |
| AAGGCAGC | 0.276 |
| AAGGCGAA | -0.0356 |
| ACTGTGCC | 0.265 |
| TATCTTAA | 0.153 |
| TCCTGTAA | 0.338 |
| CGCCTCCA | -0.0882 |
| CGTACCTA | 0.395 |
| GGGTACCC | -0.304 |
| AGTGTTGA | 0.073 |
| CTGTATTC | 0.185 |
| AGAAGGTC | -0.0584 |
| GCTGTGAA | 0.0424 |
| CGGCAATC | -0.109 |
| GCCGCTAA | -0.0753 |
| CGATCGCG | -0.102 |
| CTCTCTGC | -0.112 |
| ACAATACC | 0.172 |

| Sequence | PBM E-score |
| --- | --- |
| ACAGATCG | -0.134 |
| CCGTTTCA | -0.123 |
| GGTGCCAA | -0.14 |
| GGGAACTA | -0.0385 |
| TCATGTCA | 0.283 |
| AGGCCTCA | -0.247 |
| GTAGGAAA | 0.429 |
| AAGATTGT | 0.126 |
| AACCATTA | 0.117 |
| AACTCTCT | -0.19 |
| TGTAATAA | 0.375 |
| GTTTCATA | -0.0759 |
| GTGATAGA | -0.0161 |
| CTACTCGA | 0.0146 |
| AAATGTAC | 0.227 |
| ACACGGTA | 0.34 |
| GCAGGAAC | 0.463 |
| GCCCTAGC | -0.184 |
| CATGTTAG | 0.332 |
| ATGGAAAT | 0.0932 |
| AAGCGAGT | -0.0166 |
| CAGGAAAC | 0.445 |
| TCGTGCCA | -0.155 |
| GTCCGGAC | 0.0843 |
